The nature of assay [1]: qHTS assay to identify small molecule antagonists of the estrogen receptor alpha (ER-alpha) signaling pathway using the BG1 cell line in the presence of 0.1 nM 17-beta-estradiol - cell viability counter screen (AID 1259241). Note: nearly all actives have a fitted effect of over 40% in size. The method in brief:
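VM7Luc4E2 cells (endogenous full-length ER-alpha, 4xERE-luciferase), cultured 5 days in charcoal-stripped serum, exposed to compounds with 0.1 nM 17beta-estradiol (final) for 22 hr at 37C. Viability read in same wells as live-cell protease fluorescence after 30 min.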
A general note: In qHTS, concentration-response curves come from the screen itself.

Assay [2] in a line: qHTS assay to identify small molecule antagonists of the androgen receptor (AR) signaling pathway using the MDA cell line in the presence of 0.5 nM R1881 - cell viability counter screen (AID 1259242). Note: nearly all actives have a fitted effect of over 45% in size. The method in brief:
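Human breast carcinoma MDA-kb2 cells, cultured without CO2, receive compounds alongside 0.5 nM (final) R1881 agonist. After 16 hr at 37C, viability is taken as live-cell protease signal.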

The target in assay [3] is Estrogen receptor (Homo sapiens) (UniProt P03372). Put plainly: qHTS assay to identify small molecule antagonists of the estrogen receptor alpha (ER-alpha) signaling pathway using the BG1 cell line in the presence of 0.1 nM 17-beta-estradiol (AID 1259244). Note: nearly all actives have a fitted effect of over 50% in size. Note: potency is the fitted concentration of half-maximal effect. The method in brief: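 Seeding of stripped-serum-adapted VM7Luc4E2 cells, 24 h attachment, compound transfer, then 0.1 nM final 17beta-estradiol; after 22 h incubation, ONE-Glo reagent and luminescence reading.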
Chain of Estrogen receptor (Homo sapiens) (P03372 whole entry, looked up): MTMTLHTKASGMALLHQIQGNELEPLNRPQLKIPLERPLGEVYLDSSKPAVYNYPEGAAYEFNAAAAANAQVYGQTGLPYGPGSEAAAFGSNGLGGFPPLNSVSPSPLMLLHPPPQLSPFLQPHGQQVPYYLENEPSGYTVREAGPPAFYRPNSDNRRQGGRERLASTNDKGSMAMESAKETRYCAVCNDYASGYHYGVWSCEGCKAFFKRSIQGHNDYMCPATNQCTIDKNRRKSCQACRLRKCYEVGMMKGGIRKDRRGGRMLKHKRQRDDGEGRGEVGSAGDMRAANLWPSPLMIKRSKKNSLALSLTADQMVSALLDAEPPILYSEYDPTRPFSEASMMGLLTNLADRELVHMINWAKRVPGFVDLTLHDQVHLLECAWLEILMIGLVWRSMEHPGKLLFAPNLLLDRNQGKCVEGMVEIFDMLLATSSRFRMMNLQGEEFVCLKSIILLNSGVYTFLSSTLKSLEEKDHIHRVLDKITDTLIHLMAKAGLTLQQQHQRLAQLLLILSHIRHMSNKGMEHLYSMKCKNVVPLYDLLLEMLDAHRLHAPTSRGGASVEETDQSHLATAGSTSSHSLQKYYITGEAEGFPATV

Assay [4] is described as follows: qHTS assay to identify small molecule HDAC inhibitors (AID 1259364).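 Note: wild-type HCT-116 cells with endogenous class I/II HDAC activity; top concentration of the series differs between compounds; nearly all actives have a fitted effect of over 45% in size.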 The method in brief: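 After a 2 hr compound incubation (37C, 5% CO2), HCT-116 cells seeded at 1,500/well the day before received HDAC-Glo reagent; signal read as luminescence after 30 min at room temperature.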
Assay [5] can be described thus: qHTS assay to identify small molecule HDAC inhibitors - cell viability counter screen (AID 1259365). Note: series mostly up to about 92 µM; nearly all actives have a fitted effect of over 50% in size. The method in brief:
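Wild-type HCT-116 cells, 1,500/well, cultured overnight, then compound-treated 2 h at 37 C. Viability measured as ATP luminescence with CellTiter-Glo after 30 min at room temperature.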

Assay [6] in a line: qHTS assay to identify small molecule agonists of the sonic hedgehog signaling (Shh) pathway - cell viability counter screen (AID 1259366). Note: nearly all actives have a fitted effect of over 50% in size. The method in brief:
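NIH/3T3-derived Gli1-Luc reporter cells, 2,000 per well, received compound after 4 h and were treated about 23 h at 37C. Viability measured in the same wells by CellTiter-Fluor fluorescence after 1 h.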

Assay [7] in a line: qHTS assay to identify small molecule antagonists of the sonic hedgehog signaling (Shh) pathway - cell viability counter screen (AID 1259367). Note: nearly all actives have a fitted effect of over 55% in size. In short, it runs like this: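 Tox21 library chemicals were tested on a Gli1-Luc NIH/3T3 clone (2,000 cells/well) stimulated by conditioned medium; viability was quantified as fluorescence from CellTiter-Fluor reagent added at 23 hr.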

Assay [8] in a line: qHTS assay to identify small molecule agonists of the sonic hedgehog signaling (Shh) pathway (AID 1259368; calls by dose curve;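 note: NIH/3T3-derived 3T3Gli1-Luc cells carrying a stable Gli1-driven firefly luciferase reporter; series mostly up to about 92 µM; nearly all actives have a fitted effect of over 15% in size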). In short, it runs like this: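 Stable NIH/3T3 Gli1-Luc reporter clone; 24 hr cpd exposure after a 4 hr settling period; luminescence endpoint.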
Assay [9] can be described thus: qHTS assay to identify small molecule antagonists of the sonic hedgehog signaling (Shh) pathway (AID 1259369; calls by dose curve; note: nearly all actives have a fitted effect of over 45% in size). In short, it runs like this: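 Gli1 transcriptional reporter (firefly Luc) in NIH/3T3 background, conditioned-medium activated. 24hr exposure, luminescence endpoint.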
For assay [10], the target named is Estrogen receptor beta (Homo sapiens) (UniProt Q92731). In words: qHTS assay to identify small molecule agonists of the estrogen receptor beta (ER-beta) signaling pathway (AID 1259377; active = well fitted activation curve with a large enough effect in the signal ratio in the repeat runs, not every such curve was filed as active; the % refers to the signal ratio). The method in brief:
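ER-beta-UAS-bla HEK293T cells in medium with 2% charcoal-stripped FBS were exposed to compounds for 16 h at 37C. Beta-lactamase reporter activity was read as fluorescence after 2 h with LiveBLAzer B/G FRET substrate at room temperature.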

A short description of assay [11]: qHTS assay to identify small molecule agonists of the androgen receptor (AR) signaling pathway in the presence of an antagonist - cell viability counter screen (AID 1259379).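 Note: MDA-kb2 human breast cancer cells carrying an MMTV luciferase reporter; series mostly up to about 92 µM; nearly all actives have a fitted effect of over 25% in size.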 In short, it runs like this:
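Counter screen for cell viability run in parallel with the AR agonist-mode luciferase assay. MDA-kb2 cells were co-treated with nilutamide (3.0uM final) and compounds, then incubated 16 hr at 37C, and CellTiter-Fluor fluorescence was measured.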

Assay [12] in a line: qHTS assay to identify small molecule agonists of the estrogen receptor beta (ER-beta) signaling pathway - cell viability counter screen (AID 1259380). Note: nearly all actives have a fitted effect of over 30% in size. Note: potency is the fitted concentration of half-maximal effect. In short, it runs like this:
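In this qHTS counter screen, HEK293T cells carrying an ER-beta/UAS beta-lactamase reporter, grown in 2% charcoal-stripped FBS, received compound for 16 hr; ATP-based CellTiter-Glo luminescence was then read after 30 min at room temperature.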

The nature of assay [13]: qHTS assay to identify small molecule antagonists of the estrogen receptor beta (ER-beta) signaling pathway - cell viability counter screen (AID 1259382). Note: series mostly up to about 92 µM; nearly all actives have a fitted effect of over 55% in size. The method in brief: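 HEK293T ER-beta-UAS-bla, 2% charcoal-stripped FBS; compounds + 1nM E2 16 hr 37C; CellTiter-Glo luminescence, 30 min RT.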
For assay [14], the target named is Estrogen receptor (Homo sapiens) (UniProt P03372). In words: qHTS assay to identify small molecule agonists of the estrogen receptor alpha (ER-alpha) signaling pathway in the presence of an antagonist (AID 1259383; calls by dose curve; note: top concentration of the series differs between compounds; nearly all actives have a fitted effect of over 15% in size). In short, it runs like this:
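ER-alpha agonism measured under antagonist challenge: 10.0nM ICI-182,780 (final) plus compound, 15 concentrations, 22hr, VM7Luc4E2 ERE-luciferase cells. Read by luminescence.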

The nature of assay [15]: qHTS assay to identify small molecule agonists of the estrogen receptor alpha (ER-alpha) signaling pathway in the presence of an antagonist - cell viability counter screen (AID 1259386). Note: series mostly up to about 92 µM; nearly all actives have a fitted effect of over 30% in size. In short, it runs like this: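 Steps: 5-day stripped-FBS culture; seed and incubate 24hr; add ICI-182,780 (10.0nM final); pin 15-point compound titration; incubate 22hr at 37C; add CellTiter-Fluor at 21hr; read fluorescence.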

Assay [16] can be described thus: qHTS assay to identify small molecule agonists or antagonists of the thyroid stimulating hormone receptor (TSHR) signaling pathway - wild type cell line counter screen (AID 1259384; calls by dose curve). In short, it runs like this:
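Wild-type Hek293 cells, 800/well, 18 h at 37C, then compound with Ro20-1724 for 30 min RT. cAMP by HTRF (cAMP-d2/anti-cAMP cryptate), 1 h RT, fluorescence read. 15 concentrations, triplicates.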

Assay [17] deals with Thyrotropin receptor (Homo sapiens) (UniProt P16473). Put plainly: qHTS assay to identify small molecule antagonists of the thyroid stimulating hormone receptor (TSHR) signaling pathway (AID 1259385; calls by dose curve; note: nearly all actives have a fitted effect of over 20% in size). In short, it runs like this: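 TSHR-HEK293 cells (800/well) plated 18 h, then compounds with Ro20-1724 and TSH at 1.5 ng/mL final, 30 min at room temperature. cAMP quantified by HTRF (cAMP-d2/anti-cAMP-cryptate, 1 h); 15 concentrations in triplicate.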
Chain of Thyrotropin receptor (Homo sapiens) (P16473 whole entry, looked up): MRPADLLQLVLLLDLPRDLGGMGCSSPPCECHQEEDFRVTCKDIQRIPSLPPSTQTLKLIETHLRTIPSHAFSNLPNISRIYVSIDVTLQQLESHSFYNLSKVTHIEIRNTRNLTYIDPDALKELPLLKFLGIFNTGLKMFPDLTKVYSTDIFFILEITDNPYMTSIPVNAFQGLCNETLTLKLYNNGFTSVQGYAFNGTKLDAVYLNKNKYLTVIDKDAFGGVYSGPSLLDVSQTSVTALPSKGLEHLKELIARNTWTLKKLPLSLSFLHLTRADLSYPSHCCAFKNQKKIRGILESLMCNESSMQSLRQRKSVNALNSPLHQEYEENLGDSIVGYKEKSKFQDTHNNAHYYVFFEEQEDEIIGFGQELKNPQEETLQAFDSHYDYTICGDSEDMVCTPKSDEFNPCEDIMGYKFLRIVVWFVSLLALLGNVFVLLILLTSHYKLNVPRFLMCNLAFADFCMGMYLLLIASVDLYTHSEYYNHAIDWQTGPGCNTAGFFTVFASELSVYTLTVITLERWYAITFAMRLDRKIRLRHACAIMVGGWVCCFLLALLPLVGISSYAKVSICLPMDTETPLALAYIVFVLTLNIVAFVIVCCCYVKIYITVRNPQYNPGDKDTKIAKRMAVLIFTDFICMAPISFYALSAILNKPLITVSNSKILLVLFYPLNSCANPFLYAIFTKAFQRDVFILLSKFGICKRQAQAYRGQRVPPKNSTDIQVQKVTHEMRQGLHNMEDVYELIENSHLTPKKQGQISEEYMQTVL

Assay [18] has as its target Estrogen receptor beta (Homo sapiens) (UniProt Q92731). Put plainly: qHTS assay to identify small molecule antagonists of the estrogen receptor beta (ER-beta) signaling pathway (AID 1259378; active = well fitted inhibition curve with a large enough effect in the signal ratio in the repeat runs, not every such curve was filed as active; the % refers to the signal ratio). In short, it runs like this:
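ER-beta-UAS-bla HEK293T cells in 2% charcoal-stripped FBS medium treated with compound plus 1nM final 17-beta-estradiol for 16 hr at 37C. Beta-lactamase reporter read by FRET substrate fluorescence after 2 hours at room temperature.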

Molecules are shown by their SMILES. Inconclusive results are not listed. Active and inactive are the calls of the source. Unless noted, calls come from the whole dose curve; as a rule, active = well fitted curve in the direction sought with a large enough effect in the repeat runs; inconclusive = weak or mixed curves; inactive = no such curve, though single readings can be large; an effect the other way counts as inactive or inconclusive.

Chain of Estrogen receptor beta (Homo sapiens) (Q92731 whole entry, looked up): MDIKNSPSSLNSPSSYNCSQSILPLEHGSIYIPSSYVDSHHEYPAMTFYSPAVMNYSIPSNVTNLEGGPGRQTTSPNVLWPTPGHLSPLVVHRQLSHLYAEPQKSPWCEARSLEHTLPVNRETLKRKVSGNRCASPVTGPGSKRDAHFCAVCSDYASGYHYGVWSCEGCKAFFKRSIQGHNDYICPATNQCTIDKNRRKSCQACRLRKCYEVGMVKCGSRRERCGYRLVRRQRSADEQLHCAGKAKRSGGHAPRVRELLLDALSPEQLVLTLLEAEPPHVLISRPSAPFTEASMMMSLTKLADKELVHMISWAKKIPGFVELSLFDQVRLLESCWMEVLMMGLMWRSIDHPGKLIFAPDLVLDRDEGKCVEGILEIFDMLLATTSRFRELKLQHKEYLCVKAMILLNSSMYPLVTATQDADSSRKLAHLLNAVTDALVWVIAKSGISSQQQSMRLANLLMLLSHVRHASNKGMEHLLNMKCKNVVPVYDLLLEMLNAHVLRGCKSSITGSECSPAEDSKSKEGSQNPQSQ

Consider `Brc1cccc(-c2ccccc2)c1`, for which the Potency entry in [1], in assay [2], in assay [3], in assay [4], in assay [5] and in [6] was “inactive” throughout. For the same compound, the Potency result in assay [7], in assay [8], in [9], in assay [10], in [11] and in [12] was “inactive” throughout. Besides, the Potency result in assay [13], in assay [14] and in assay [15] was “inactive” each time.
As to `O=C(Cl)c1ccccc1F`, the Potency entry in [1], in assay [2], in assay [3], in assay [4], in assay [5] and in assay [6] was “inactive” each time. The Potency entry in [7], in assay [8], in [9], in assay [10], in [11] and in assay [12] was “inactive” each time. Moreover, the Potency entry in assay [13], in assay [14], in assay [16], in assay [17] and in assay [15] was “inactive” in each case.
Consider `N#Cc1c[nH]cc1-c1cccc2c1OC(F)(F)O2`, for which the Potency result in assay [1], in assay [2], in assay [4], in [5], in assay [6] and in assay [7] was “inactive” in each case. In addition, the Potency entry in [8], in assay [14], in assay [16] and in [17] was “inactive” each time. Also, the values for the Potency in [3] and in assay [12] were 24.3 µM (active) and 21.7 µM (active), respectively.
On to `COP(=S)(OC)Oc1ccc([N+](=O)[O-])c(C)c1`, for which the Potency result in assay [1], in assay [2], in assay [3], in assay [4], in [5] and in [6] was “inactive” each time. The Potency entry in [8], in assay [10], in assay [13], in assay [14], in assay [17] and in assay [15] was “inactive” throughout.
In the case of `Oc1ccc(Cl)c(Cl)c1`, the Potency result in assay [1], in assay [2], in [3], in [4], in assay [5] and in [6] was “inactive” throughout. In addition, the Potency entry in [7], in [11], in assay [13], in assay [14], in assay [16] and in [17] was “inactive” in each case. For the same compound, the Potency result in assay [15] was “inactive”.
On to `COc1c2c(cc3c1OCO3)CCN(C)C2`, for which the Potency result in assay [1], in assay [2], in assay [3], in assay [4], in assay [5] and in [6] was “inactive” each time. The Potency result in assay [7], in [8], in assay [9], in [11], in [12] and in assay [13] was “inactive” each time. In addition, the Potency result in assay [14], in assay [16], in assay [17] and in assay [15] was “inactive” throughout.
`Oc1cc(Cl)cc(Cl)c1`: the Potency entry in assay [1], in [2], in assay [3], in assay [4], in assay [5] and in assay [6] was “inactive” in each case. For the same compound, the Potency entry in assay [7], in [8], in assay [12], in [13], in assay [14] and in [15] was “inactive” throughout.
In the case of `ClSC(Cl)(Cl)Cl`, the Potency result in assay [1], in [2], in [3], in assay [4], in assay [5] and in assay [6] was “inactive” in each case. The Potency result in assay [7], in assay [8], in [9], in [10], in assay [12] and in assay [13] was “inactive” each time. The Potency entry in assay [14], in [16], in assay [17] and in [15] was “inactive” in each case.
Turning to `C=Cc1cccc(CCl)c1`, the Potency entry in [1], in assay [2], in assay [3], in assay [4], in assay [5] and in [6] was “inactive” in each case. Also, the Potency result in assay [7], in assay [8], in assay [9], in assay [10], in assay [18] and in assay [11] was “inactive” throughout. Besides, the Potency result in [12], in assay [13], in assay [14], in assay [16], in assay [17] and in assay [15] was “inactive” in each case.

(Values after PubChem BioAssay (Tox21).)
